We go through twelve molecules from PubChem BioAssay (NCATS).

Inconclusive results are not listed. A number with no mark means an inactive call. The source made the active and inactive calls. Calls follow the shape of the full dose curve.

Thyroid hormone receptor beta (Homo sapiens), sequence (P10828 whole entry, looked up): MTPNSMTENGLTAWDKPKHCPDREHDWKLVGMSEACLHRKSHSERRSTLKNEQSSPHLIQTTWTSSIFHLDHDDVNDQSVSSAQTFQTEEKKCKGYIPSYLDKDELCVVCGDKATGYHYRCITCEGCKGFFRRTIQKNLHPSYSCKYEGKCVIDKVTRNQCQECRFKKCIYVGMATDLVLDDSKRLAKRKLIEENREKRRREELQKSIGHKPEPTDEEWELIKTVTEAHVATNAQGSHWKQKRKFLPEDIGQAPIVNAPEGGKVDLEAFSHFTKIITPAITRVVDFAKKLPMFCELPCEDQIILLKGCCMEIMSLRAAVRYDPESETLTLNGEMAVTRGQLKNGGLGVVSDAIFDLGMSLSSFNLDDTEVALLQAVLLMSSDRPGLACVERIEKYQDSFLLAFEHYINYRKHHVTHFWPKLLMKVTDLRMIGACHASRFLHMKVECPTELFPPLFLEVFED

This assay has as its target Thyroid hormone receptor beta (Homo sapiens) (UniProt P10828). In words: qHTS assay for small molecule agonists of thyroid hormone receptor beta signaling (AID 588545). The following applies: TR-UAS-bla GripTite HEK 293, beta-lactamase ratio, agonist mode, 18 h, percent of T3 response, DMSO as zero; series mostly up to 76.7 µM; activation: at the top concentration. From the text: NIH Chemical Genomics Center [NCGC]
U.S. Environmental Protection Agency [EPA]
National Institutes of Environmental Health Sciences [NIEHS]
National Toxicology Program [NTP]
Thyroid hormone receptor (TR) belongs to nuclear hormone receptor superfamily. There are two subtypes for TR: TR-alpha and TR-beta. TR-beta plays a major role in regulating plasma cholesterol levels and it mediates the biological activities of thyroid hormone. Screening environmental chemicals on TR-beta signaling will provide important information for the mechanism of compound action.
NCGC Assay Protocol Summary
Using a beta-lactamase reporter-gene under control of the TR response element, a cell-based assay [GeneBLAzer TR-UAS-bla-GripTite assay developed by Invitrogen] was used to measure TR-beta signaling in agonist mode. TR-UAS-bla-GripTite HEK 293 cells were used with assay medium containing 2% charcoal/dextran FBS, 0.1 mM NEAA and 1 mM sodium pyruvate. The assay was performed in clear bottom black Greiner 1536-well plates. T3 was used as a positive control in the screen. Library compounds were measured for their ability to stimulate the reporter gene activity. Compounds were screened in a titration series in 1536-well format. The fluorescence intensity (405 nm excitation, 460/530 nm emission) was measured using an EnVision plate reader. Data was normalized relative to T3 control (10 nM, 100%), and DMSO only wells (basal, 0%). Concentration-response titration points for each compound were fitted to the Hill equation yielding concentrations of half-maximal stimulation (EC50) and maximal response (efficacy) values.
qHTS protocol for TR-beta beta-lactamase assay in agonist mode
[Step] [Parameter] [Value] [Description]
1. Reagent; 6 uL; 2500 cells/well
2. Incubation; 37 C for 4 hrs
- Dose response; start 3.8 uM, 1:3 dilutions, duplicates in first column
- Two columns of each 10 and 0.4 nM (finals) concentrations.
5. Incubation; 37 C for 18 hrs
6. Detection reagent; 1 uL of CCF4-dye
7. Incubation; RT for 2 hrs
8. Detection; Fluorescence; Envision plate reader
In general terms: qHTS replaces the single test concentration by a dilution series.
As for `COc1ccc2nc(S(=O)Cc3ncc(C)c(OC)c3C)[nH]c2c1` (configuration not stated), the “activation” value is -13.9%. Regarding `O=c1[nH]cnc2[nH]ncc12`, the “activation” value was -17.3%.

Consider `CNC[C@H](O)c1cccc(O)c1`, for which the “activation” value was -15.8%. On the same count and under the same terms, with `Cc1ccccc1C(OCCN(C)C)c1ccccc1` (configuration not stated) the figure was -3.5%. For `CCCC(CCC)C(=O)O`, the result was inactive. Still for that read-out and setting: the value for `Cn1cnc([N+](=O)[O-])c1Sc1ncnc2nc[nH]c12` was “inactive”. In the case of `Cc1[nH]c(=O)c(C#N)cc1-c1ccncc1`, the “activation” value was -5.86%. Still for that read-out and setting: the value for `C[C@]12CCC(=O)C=C1CC[C@@H]1[C@@H]2[C@@H](O)C[C@@]2(C)[C@H]1CC[C@]2(O)C(=O)CO` was 1.57%; that for `Cc1c(C)c2c(c(C)c1O)CCC(C)(COc1ccc(CC3SC(=O)NC3=O)cc1)O2` (configuration not stated) was 5.13%.

`NC[C@H](O)c1ccc(O)c(O)c1`: the “activation” value was 15.3%. As for `NS(=O)(=O)c1cc2c(cc1Cl)NC=NS2(=O)=O`, the “activation” value was -38.5%. Same read-out and setting: the value for `NC(N)=NC(=O)c1nc(Cl)c(N)nc1N` was -62.9%.
